SMILES strings stand for the structures. Results filed as inconclusive are left out. A number with no mark means an inactive call. Activity calls are given as the source filed them. Calls come from the whole dose curve; as a rule, active = well fitted activation curve with a large enough effect; inconclusive = small, poorly fitted or top-dose-only effect; inactive = flat fitted curve, though single readings scatter.

This assay can be described thus: Primary redox qHTS assay for identification of artifact compounds. (AID 1845223).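 Note: 0% = DMSO and 100% = reference compound.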 The conditions noted are these: Amplex Red/HRP redox cycling with DTT, fluorescence; series mostly up to 53.8 µM. In a few lines: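 Redox-cycling detection via DTT (250 uM final) oxidation coupled to Amplex Red (25 uM)/HRP (250 mU/mL) in HBSS. 15 min preincubation plus 30 min after DTT, room temperature. Ex/Em 525/598 nm; 4-parameter Hill fit against DMSO and 10 uM DA3003.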
In general terms: In qHTS, concentration-response curves come from the screen itself.
On to `CC(C)=C1CC[C@]23CO[C@H](C2)[C@@](O)(C(=O)O)CCC13` (some centres not stated), for which the compound was called inactive. For the compound `COC1CC(=O)C23C(=O)NC(CC(C)C)C2C(C)=C(C)C(OO)C3/C=C(\C)CCC(O)C1O` (configuration not stated), the outcome was inactive.

For the compound `COc1c(C(C)C)cc2c(c1O)[C@@]1(C(=O)O)CCCC(C)(C)C1CC2` (some centres not stated), the compound was classed as inactive. Still for that read-out and setting: the value for `CC1C/C=C/C(O)C(O)CC/C=C/c2cc(O)cc(O)c2C(=O)O1` (configuration not stated) was “inactive”. In the case of `C=CC(C)(O)CC/C=C(\C)C(=O)O[C@H]1[C@H](O)[C@@H](CO)O[C@@H](OC(=O)[C@]23CCC(C)(C)CC2C2=CCC4[C@@]5(C)CC[C@H](O[C@@H]6O[C@H](CO[C@@H]7OC[C@H](O)[C@H](O)[C@H]7O[C@@H]7OC[C@@H](O)[C@H](O)[C@H]7O)[C@@H](O)[C@H](O)[C@H]6O)C(C)(C)C5CC[C@@]4(C)[C@]2(C)CC3)[C@@H]1OC1OC(C)C(O[C@@H]2OC[C@@H](O)[C@H](O[C@@H]3OC[C@@H](O)[C@H](O)[C@H]3O)[C@H]2O)C(O)C1O` (some centres not stated), the redox activity (% of DA3003) is -6.27% [at 11.5 µM]. As to `COC1C(O)C(OC2CCC3(C=O)C(CCC4C3CCC3(C)C(C5=CC(=O)OC5)CCC43O)C2)OC(C)C1OC1OC(CO)C(O)C(O)C1O` (configuration not stated), the compound was called inactive. `COC1CC(O[C@H]2CC[C@@]3(C)C(=CCC4C3C(O)[C@@H](O)[C@]3(C)[C@@H](C(C)=O)CC[C@]43O)C2)OC(C)C1OC1CC(OC)C(OC2OC(C)C(O)C(O)C2O)C(C)O1` (some centres not stated): the redox activity (% of DA3003) is 8.26% [at 11.5 µM]. `CC(N)Cc1c[nH]c2ccccc12` (configuration not stated): the compound was called inactive. Same read-out and setting: next, `CC[C@H]1CN2CC[C@H]1C[C@@H]2[C@@H](O)c1ccnc2ccc(OC)cc12`: “inactive”. Same read-out and setting: the value for `C=C(C)[C@H]1O[C@H]2CC[C@@]3(C)[C@@](O)(CC[C@H]4[C@@H]5OC(C)(C)[C@H]6C[C@@H]7C(=C)Cc8c(Cl)cc9[nH]c(c5c9c8[C@@]76O)[C@@]43C)[C@]23O[C@@H]3[C@H]1O` was “inactive”.

For `COC1C(O)C(C)OC(OC2C(CO)O[C@@H](O[C@@H]3CC4CCC5C(CC[C@]6(C)[C@@H](C7=CC(=O)OC7)CC[C@]56O)[C@@]4(C)[C@H](O)C3)C(O)C2O)C1O` (some centres not stated), the outcome was inactive. With `CCc1[nH]c2ccc(OC)cc2c1CCN(C)C`, the compound was classed as inactive. The same measure, in the same setting: the value for `CCC1NC(=O)C2C(Cl)C(Cl)CN2C(=O)C(C(C)O)NC(=O)CC(c2ccccc2)NC(=O)C(CO)NC1=O` (configuration not stated) was “inactive”; that for `CN1CCCC1CCOC(c1cc2nccc(C(=O)O)c2[nH]1)c1ccccc1Cl` (configuration not stated) was “inactive”.

Regarding `Cc1c(Cl)cccc1S(=O)(=O)Nc1nc(CC(=O)N2CCN(C)CC2)cs1`, the compound was classed as inactive.

Consider `CC(=O)OC1CC(O)C(C)(C)C2CC(OC(C)=O)C3(C)C(CCC4(C)C(c5ccoc5)C(=O)C5OC543)C12C` (configuration not stated), for which the call was inactive. As for `COC1=CC(=O)O[C@@H](CCc2ccccc2)C1`, the result was inactive.

As for `CC1=C2C[C@H]3[C@@H](CC=C4C[C@@H](O)CC[C@@]43C)[C@@H]2CC[C@]12O[C@@H]1C[C@H](C)CN[C@H]1[C@H]2C`, the call was inactive.

As for `CC(C)(O)[C@H]1O[C@H]2CC[C@@]3(C)[C@@](O)(CC[C@H]4Cc5c([nH]c6ccccc56)[C@@]43C)C2=CC1=O`, the call was inactive. `OCCCCC#Cc1cncc(OC[C@@H]2CCN2)c1`: the call was inactive. Same read-out and setting: the value for `C[C@]12CC[C@@H](O)C[C@H]1CC[C@@H]1[C@@H]2CC[C@]2(C)C(=O)CC[C@@H]12` was “inactive”. For the compound `CC(=O)OC12C(O)C(C)C3(O)C4C=C(C)C(=O)C4CC(CO)=CC3C1C2(C)C` (configuration not stated), the compound was called inactive. The same measure, in the same setting: the value for `COc1ccccc1CN[C@H]1C2CCN(CC2)[C@H]1C(c1ccccc1)c1ccccc1` was “inactive”. As for `CCCCCCn1c(=O)c(C(=O)Nc2ccc(C(=O)OCCC)cc2)c(O)c2ccccc21`, the redox activity (% of DA3003) was -1.37% [at 11.5 µM]. On to `COC1=CC(=O)O[C@@H](/C=C/c2ccccc2)C1`, for which the call was inactive.

As to `CCCN1CCO[C@H]2c3cc(O)ccc3OC[C@@H]21`, the compound was called inactive.

On to `COc1cc(C(=O)O[C@H]2[C@@H]3C=CO[C@@H](O[C@@H]4O[C@H](CO)[C@@H](O)[C@H](O)[C@H]4O)[C@@H]3[C@@]3(CO)O[C@@H]23)ccc1O`, for which the result was inactive. `CCN1C[C@]2(COC)[C@H](O)C[C@H](OC)[C@]34[C@@H]5C[C@]6(O)[C@H](OC(=O)c7ccccc7)[C@@H]5[C@@](O)([C@H]([C@H](OC)[C@H]23)[C@@H]14)[C@@H](O)[C@@H]6OC`: the compound was classed as inactive. As to `C[C@H](NC(=O)Cc1cc(F)cc(F)c1)C(=O)N[C@@H]1N=C(c2ccccc2)c2ccccc2N(C)C1=O`, the outcome was inactive. Consider `C1=C2CCCN[C@H]2[C@@H]2C[C@H]1[C@H]1CCCCN1C2`, for which the outcome was inactive.

For the compound `C[C@@H]1C(=O)O[C@H]2[C@H](O)[C@@]34[C@@H]5OC(=O)[C@@]3(O[C@@H]3OC(=O)[C@@H](O)[C@@]34[C@H](C(C)(C)C)[C@H]5O)[C@@]12O`, the compound was called inactive. Still for that read-out and setting: next, `CN1C(=O)c2ccccc2NC(=O)[C@]12O[C@@H]2c1ccccc1`: “inactive”.

The values are drawn from PubChem BioAssay (NCATS).
